From PubChem BioAssay (NCI)
The panel holds about 79,000 compounds, 15% with a hit somewhere; the sample as a whole holds those more often. A number with no mark means an inactive call. Active and inactive are the calls of the source. No stated cut-off is given here; in the data, active means growth inhibition above about 70%; inactive means the rest.

Legend:
[1] = NCI Yeast Anticancer Drug Screen. Data for the rad50 strain (AID 155);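 further: 0% = growth of vehicle-only cultures of the same strain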; conditions: S. cerevisiae rad50 strain growth inhibition, hits give high values
Outline: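 Relative growth inhibition (compound vs vehicle) was measured in yeast with a defined repair-gene alteration.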

[2] = NCI Yeast Anticancer Drug Screen. Data for the mec2-1 strain (AID 157); conditions: S. cerevisiae mec2-1 strain, hits give high values
Outline: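 Readout is yeast growth inhibition, normalised to vehicle-treated controls, in the mec2-1 strain exposed to compound.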

[3] = NCI Yeast Anticancer Drug Screen. Data for the sgs1 mgt1 strain (AID 161);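 further: 0% = growth of cultures given vehicle only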; conditions: S. cerevisiae sgs1 mgt1 strain, hits give high values
Outline: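 Compounds are added to genetically altered yeast, and growth is compared with cultures given vehicle alone to give percent inhibition.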

[4] = NCI Yeast Anticancer Drug Screen. Data for the cln2 rad14 strain (AID 165);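 further: 0% = growth equal to vehicle treated cultures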; conditions: S. cerevisiae cln2 rad14 strain, hits give high values
Outline: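 Relative to vehicle controls, growth inhibition of compound-treated cln2 rad14 yeast was recorded.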

[5] = NCI Yeast Anticancer Drug Screen. Data for the bub3 strain (AID 167); conditions: S. cerevisiae bub3 mutant strain, hits give high values
Outline: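 Screening used yeast with an engineered genetic alteration affecting cell cycle control. Compound-exposed cultures were compared with vehicle cultures, and reduced growth was taken as inhibition.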

[6] = NCI Yeast Anticancer Drug Screen. Data for the mlh1 rad18 strain (AID 175); conditions: S. cerevisiae mlh1 rad18 strain growth inhibition, hits give high values
Outline: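 Test agents were incubated with a yeast strain of defined genotype (DNA damage repair defect). Inhibition of growth was derived by comparison with vehicle-exposed cultures.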

[7] = at 5.0 µM (retest, dose inferred, filed as 0.5)
[8] = at 50.0 µM (retest, dose inferred, filed as 5.0)

Row | Structure (SMILES) | growth inhibition [1, 7] | growth inhibition [1, 8] | growth inhibition ([1]; at 50.0 µM) | growth inhibition [2, 7] | growth inhibition [2, 8] | growth inhibition ([2]; at 50.0 µM) | growth inhibition [3, 7] | growth inhibition [3, 8] | growth inhibition ([3]; at 50.0 µM) | growth inhibition [4, 7] | growth inhibition [4, 8] | growth inhibition ([4]; at 50.0 µM) | growth inhibition [5, 7] | growth inhibition [5, 8] | growth inhibition ([5]; at 50.0 µM) | growth inhibition [6, 7] | growth inhibition [6, 8] | growth inhibition ([6]; at 50.0 µM)
1 | Clc1ccc(-c2cc(-c3cc(-c4ccc(Cl)c(Cl)c4)n[nH]3)[nH]n2)cc1Cl | -2% | 68% | 91% (active) | 6% | 43% | 22.8% | 0% | 67% | 65% | 3% | 60% | 29.7% | -14% | 89% (active) | 22.8% | 19% | 89% (active) | 65%
2 | O=C(O)CSc1nc(-c2ccccc2)c(-c2ccccc2)n1-c1ccccn1 | 1% | 5% | 76.2% (active) | -6% | -10% | 40.5% | -12% | 4% | 82.8% (active) | 18% | 4% | 61.8% | -13% | -9% | 47.4% | 8% | 6% | 11.2%
3 | O=c1cccccc1O | 14% | 97% (active) | 90.4% (active) | 4% | 100% (active) | 91.7% (active) | 8% | 99% (active) | 93.3% (active) | 16% | 62% | 85.7% (active) | 26% | 97% (active) | 91.5% (active) | 13% | 98% (active) | 81.1% (active)
4 | N=C(N)c1ccc(Nc2ccc(-c3cc4ccc(C(=N)N)cc4[nH]3)cc2)cc1 | 99% (active) | 98% (active) | 98.5% (active) | 99% (active) | 99% (active) | 98.8% (active) | 99% (active) | 99% (active) | 98.8% (active) | 99% (active) | 98% (active) | 98.3% (active) | 99% (active) | 98% (active) | 99% (active) | 99% (active) | 98% (active) | 98.5% (active)
5 | COc1cccc(C2c3cc4c(cc3OC(NNS(=O)(=O)c3ccc(C)cc3)C2C)OCO4)c1O (configuration not stated) | -7% | 94% (active) | 75.4% (active) | -10% | 81% (active) | 85.6% (active) | -4% | 95% (active) | 92.2% (active) | 9% | 88% (active) | 87.2% (active) | -20% | 92% (active) | 54% | 6% | 94% (active) | 85.5% (active)
6 | CN(C)CCC(=O)C(=Cc1cc(Cl)cc(Cl)c1)C(=O)CCN(C)C | 2% | 98% (active) | 96.3% (active) | -19% | 99% (active) | 99% (active) | 12% | 99% (active) | 85.2% (active) | 0% | 98% (active) | 40.6% | -8% | 98% (active) | 97.8% (active) | -4% | 97% (active) | 97.5% (active)
7 | CCCCC(CCc1ccccc1)(C(=O)O)c1ccccc1 (configuration not stated) | 88% (active) | 99% (active) | 99.4% (active) | 87% (active) | 99% (active) | 99.5% (active) | 68% | 99% (active) | 99.7% (active) | 88% (active) | 99% (active) | 99% (active) | 72% (active) | 99% (active) | 99.5% (active) | 92% (active) | 99% (active) | 99.4% (active)
8 | Cc1ccc([PH+](CC[PH+](c2ccccc2)c2ccccc2)c2ccc(C)cc2)cc1.Cc1ccc([PH+](CC[PH+](c2ccccc2)c2ccccc2)c2ccc(C)cc2)cc1.[Pt] | 40% | 88% (active) | 88.8% (active) | 26% | 91% (active) | 90.7% (active) | 33% | 95% (active) | 91.3% (active) | 34% | 93% (active) | 89.8% (active) | 29% | 94% (active) | 90.7% (active) | 39% | 93% (active) | 88.5% (active)
9 | COc1ccc(CC[N+]2(C)COc3cc4oc(=O)cc(C)c4cc3C2)cc1OC (configuration not stated) | 5% | 9% | -42.5% | 0% | -14% | -33.5% | 0% | -6% | -27.9% | -21% | 9% | 34.6% | -8% | 0% | -20.9% | 9% | 7% | -32.5%
